Source: the supplement of paper PMC6555819

The sequences below were run on PPARg:RXRa 90nM:30nM, anti-RXR (NR concentration 90 nM, RXRa partner concentration 30 nM) (assay: PBM binding z-score (relative to random genomic background probes); higher = stronger binding; sequences stand for … in GC…GCGATTGACAGCGTAGAATGAAGG).
Method in brief: (§1)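 Binding z-scores take random background probes as their reference. They come from custom Agilent 4×180K protein-binding microarrays incubated 1 h with ligand-free nuclear receptor dimers, with antibodies against each partner (one per run) detecting binding. Scanned fluorescence was regression-normalized.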
Work on CCTAGTTGGTCAGCAGGTCACACACCGGATATGA yielded a PBM binding z-score of 1.83. AGTCAAAGTTCAGGAGGAGGTAACGTAAAGCACG gave a PBM binding z-score of 3.98. CCAGACAGGTGAGAAGTTAACTCAGCCTCGATTA gave a PBM binding z-score of 0.58. Sequence TCGAGTAGGTTAGTCGGGGCATTAAGCCAACATA has a PBM binding z-score of 1.18. CCTTCTGGGCCACGAAAGGTCATTGATTCAGTGA was tested, and the PBM binding z-score was 3.94. With TGTCAAAGTTCAAAGGTAACGTTAGTATCCACAC the PBM binding z-score was 7.18. GCGAGTTGGTCAGTAAAAGGTCACACACCGGTCG gave a PBM binding z-score of 4.23. ATATGTAGGTTAAGGGACATTCAGGTTGGTTCGC gave a PBM binding z-score of 6.65. CCTATTAGTTGGCCATAAGGGCAACCGAAGCTCG showed a PBM binding z-score of 0.493. In the case of GCTGCTAGGTCAAATGATGGTCAGCTAAAGCTCG, the PBM binding z-score was 2.69. GCAGACAGGTGAAACGCAGGTCACTCAGGGTGGC was tested, and the PBM binding z-score was 0.0435. TCTATTAGTTGATTAGGACAACCGAAACAGCGGA gave a PBM binding z-score of 3.32. For ACTATTAGTTGACTCAGGGCAACCGATACGACGC, the PBM binding z-score was 0.123. ATCTCTACGTAAAGATAGTTCAGTGAATGCAAAT gave a PBM binding z-score of 0.04. CGTTACGGGTCACGAGGTTATAGCACGACGAGCG showed a PBM binding z-score of 5.8. For TTTCAAAGTTCAAAGGTAACGTAAGTATCCACAC, the PBM binding z-score was 5.49. Sequence TCTGGCAGGCCAGAGGGTCACTCAAGAGGTACGG has a PBM binding z-score of 1.23. With TCATATAGGTAAAGGTGTAAGTCGAACGATATGA the PBM binding z-score was 4.1. In the case of TTATATAGGTAAAGGTGAAAGTCGAACGATATGA, the PBM binding z-score was 6.33. With GATACAGGGTCACGGCCAGAGTACGCGTATTGAT the PBM binding z-score was 6.41. GCTAGCAGGCAATTTGGGTCACTCAATGACGGGC was tested, and the PBM binding z-score was 0.409. Sequence CCTAGCCGGCCAGGGTCACTCAAGCATTTCGCTT has a PBM binding z-score of 0.121. ACGGACAGGTGAGTGAAGGTAACTCAGCTGGACG showed a PBM binding z-score of 0.0719. Sequence ATCTCTAGGTAACCAAGTTCAGTGGATGCCGAAC has a PBM binding z-score of 0.555. In the case of CCTAGCAGGCCAATCTGGGGCACTCAAGGCTTGA, the PBM binding z-score was -0.289. With CGTCCAAGGACAAAGGTCAGTGAAGAGATGACGG the PBM binding z-score was 5.51. Sequence GATACAGGGTCAAGGCTAGAGTACGCGTATTGAT has a PBM binding z-score of 4.21. AATACAGGGTCTTCGTAGGCCAGAGTACGCACAG was tested, and the PBM binding z-score was 0.137. Sequence CCTACTGGGCCAAGGTCATGGATCAGTCAAAGCA has a PBM binding z-score of 3.69. Work on GGAACGCGGGCAAAGTTGATAGCATCTGTCGACG yielded a PBM binding z-score of 4.06. For ACTATTAGTTGAGACGATGGCAACCGATAGGTTG, the PBM binding z-score was -0.0627. For CAGCCTATGTCAGGGCCAGTATAGGAGGAACGTT, the PBM binding z-score was -0.506. Sequence CCGACTGGGGCTAGGTTACCATAACGCACAGCCA has a PBM binding z-score of -0.369. CGAACTAGGTCATTGACAGGACTGTGAATAGTAA gave a PBM binding z-score of 5.52. For CGAACGAGGGCCTGAGTTGATAGCAAATGCCGAT, the PBM binding z-score was -0.468. Sequence GCTAGTAGGCCATTTGGGTCACTCAATGACGGGC has a PBM binding z-score of 1.79. GCTGCTAGGTGAGGTTGGTCAGCTAACGGGTACG showed a PBM binding z-score of -0.961. With ATACCAGGGTGATCGTGAGGTCGTTGATACTAAC the PBM binding z-score was 0.486. GCTAGCAGGCCATTTGGGTGACTCAATGACGGGC showed a PBM binding z-score of -0.48. With GCTGCTAGGTCAGGTTGGTCAGCAAACGGGTACG the PBM binding z-score was 0.0879.

The sequences below were run on PPARg:RXRa DBDmut IVT, anti-RXR (DBD mutation: RXRa K156A/R161A, NR concentration 270 nM, RXRa partner concentration 90 nM) in the same assay as above.
Method in brief: as §1
CCTAGTTGGTCAGCAGGTCACACACCGGATATGA was tested, and the PBM binding z-score was 1.7. Work on AGTCAAAGTTCAGGAGGAGGTAACGTAAAGCACG yielded a PBM binding z-score of -0.11. For CCAGACAGGTGAGAAGTTAACTCAGCCTCGATTA, the PBM binding z-score was 0.968. For TCGAGTAGGTTAGTCGGGGCATTAAGCCAACATA, the PBM binding z-score was 2.22. CCTTCTGGGCCACGAAAGGTCATTGATTCAGTGA showed a PBM binding z-score of 5.63. Work on TGTCAAAGTTCAAAGGTAACGTTAGTATCCACAC yielded a PBM binding z-score of 0.507. In the case of GCGAGTTGGTCAGTAAAAGGTCACACACCGGTCG, the PBM binding z-score was 0.617. Work on ATATGTAGGTTAAGGGACATTCAGGTTGGTTCGC yielded a PBM binding z-score of 6.93. With CCTATTAGTTGGCCATAAGGGCAACCGAAGCTCG the PBM binding z-score was 0.405. GCTGCTAGGTCAAATGATGGTCAGCTAAAGCTCG showed a PBM binding z-score of 5.24. For GCAGACAGGTGAAACGCAGGTCACTCAGGGTGGC, the PBM binding z-score was 0.839. Sequence TCTATTAGTTGATTAGGACAACCGAAACAGCGGA has a PBM binding z-score of 2.5. For ACTATTAGTTGACTCAGGGCAACCGATACGACGC, the PBM binding z-score was 0.402. ATCTCTACGTAAAGATAGTTCAGTGAATGCAAAT was tested, and the PBM binding z-score was -0.595. CGTTACGGGTCACGAGGTTATAGCACGACGAGCG was tested, and the PBM binding z-score was 4.5. TTTCAAAGTTCAAAGGTAACGTAAGTATCCACAC showed a PBM binding z-score of 0.271. Sequence TCTGGCAGGCCAGAGGGTCACTCAAGAGGTACGG has a PBM binding z-score of 0.0912. TCATATAGGTAAAGGTGTAAGTCGAACGATATGA was tested, and the PBM binding z-score was 3.51. In the case of TTATATAGGTAAAGGTGAAAGTCGAACGATATGA, the PBM binding z-score was 5.88. Sequence GATACAGGGTCACGGCCAGAGTACGCGTATTGAT has a PBM binding z-score of 4.17. With GCTAGCAGGCAATTTGGGTCACTCAATGACGGGC the PBM binding z-score was 2.45. CCTAGCCGGCCAGGGTCACTCAAGCATTTCGCTT was tested, and the PBM binding z-score was -0.601. Sequence ACGGACAGGTGAGTGAAGGTAACTCAGCTGGACG has a PBM binding z-score of 0.373. Sequence ATCTCTAGGTAACCAAGTTCAGTGGATGCCGAAC has a PBM binding z-score of 3.66. In the case of CCTAGCAGGCCAATCTGGGGCACTCAAGGCTTGA, the PBM binding z-score was 3.51. In the case of CGTCCAAGGACAAAGGTCAGTGAAGAGATGACGG, the PBM binding z-score was 0.675. GATACAGGGTCAAGGCTAGAGTACGCGTATTGAT showed a PBM binding z-score of 3.54. AATACAGGGTCTTCGTAGGCCAGAGTACGCACAG gave a PBM binding z-score of 0.0875. CCTACTGGGCCAAGGTCATGGATCAGTCAAAGCA showed a PBM binding z-score of 3.36. Work on GGAACGCGGGCAAAGTTGATAGCATCTGTCGACG yielded a PBM binding z-score of 0.331. With ACTATTAGTTGAGACGATGGCAACCGATAGGTTG the PBM binding z-score was 0.172. Sequence CAGCCTATGTCAGGGCCAGTATAGGAGGAACGTT has a PBM binding z-score of -0.717. With CCGACTGGGGCTAGGTTACCATAACGCACAGCCA the PBM binding z-score was 0.166. CGAACTAGGTCATTGACAGGACTGTGAATAGTAA gave a PBM binding z-score of 7.96. For CGAACGAGGGCCTGAGTTGATAGCAAATGCCGAT, the PBM binding z-score was -0.653. GCTAGTAGGCCATTTGGGTCACTCAATGACGGGC gave a PBM binding z-score of 5.94. For GCTGCTAGGTGAGGTTGGTCAGCTAACGGGTACG, the PBM binding z-score was 2.07. ATACCAGGGTGATCGTGAGGTCGTTGATACTAAC gave a PBM binding z-score of 0.0988. GCTAGCAGGCCATTTGGGTGACTCAATGACGGGC gave a PBM binding z-score of 1.46. With GCTGCTAGGTCAGGTTGGTCAGCAAACGGGTACG the PBM binding z-score was 2.74.
